Shown are actives, neighbours in structure and some others; about 4% of the full set was active somewhere.
TRPM1 prom inh = inhibitors of MITF-dependent TRPM1 promoter reporter, primary screen, cell-based, SK-MEL-5, single point, luciferase | SK-MEL-5 TRPM1 promoter luciferase, 24 h | inhibition, % at 12.5 µM | 330,000 tested, 0.83% active | AID 488899, 2010;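 active means mean inhibition across replicates of 60% or more, whatever share of single replicates reaches that level; inconclusive means some that reach 60%, reason not given; inactive means mean inhibition across replicates below 60%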
HIF-2a block = HIF-2a reporter inhibitors, primary screen, luminescence, 786-0 RCC cells; inhibition, % at 18.8 µM; 360,000 tested, 0.72% active; 786-0 RCC cells HIF-2a reporter, luciferase luminescence, overnight;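 active means inhibition of the luminescence signal of 40% or more relative to plate controls, in a single-dose primary screen at 18.75 µM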
Peg3 promoter = Peg3 promoter-driven luciferase inhibitors, primary screen, cell-based, HeLa, luciferase luminescence; HeLa PEG-Prom luciferase reporter, overnight; inhibition, % at 20 µM; 360,000 tested, 1.7% active; AID 588405, 2011;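 active means inhibition of at least 50% at 20 µM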
LMP1 NFkB inh = EBV LMP1-driven NF-kappaB luciferase reporter inhibitors, primary screen, cell-based, luminescence, single point | inhibition, % at 12.5 µM | 350,000 tested, 0.69% active | AID 504558, 2011 | LMP1-induced NF-kappaB luciferase reporter cells; in the data active means inhibition above about 41%; inconclusive means no clear call, values can overlap the other calls
TWEAK Fn14 block = inhibitors of TWEAK-Fn14 signaling, primary screen, luciferase reporter cells, uHTS; TWEAK-stimulated Fn14 reporter cells, luciferase luminescence, 8 h; inhibition, % at 10 µM; 360,000 tested, 2% active; in the data active means inhibition above about 50%
TROY NFkB inh = inhibitors of TROY-driven NF-kB signaling, primary screen, Q293 LMP1-TROYcd cells, NF-kB luciferase, uHTS; Q293 LMP1-TROYcd NF-kB luciferase reporter, 4 h; inhibition, % at 10 µM; 360,000 tested, 0.98% active; AID 1347056, 2019;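 active means compounds whose plate-normalised and pattern-corrected inhibition of the luciferase reporter signal at the single screening dose is 50% or more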
Mdm2-MdmX confirm = retested Mdm2-MdmX interaction blockers, confirmation, cell-based, luminescence, single concentration, set 2 | shares compounds with HIF-2a block | SaOS-2 split-luciferase Mdm2/MdmX complementation | inhibition, % at 8 µM | 740 tested, 99% active | AID 504601, 2011;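 active means mean inhibition of the luminescence signal across two replicates at or above 26 percent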
HIF-2a conf = HIF-2a reporter inhibitor retest, confirmation, luminescence, 786-0 RCC cells. shares compounds with HIF-2a block. inhibition, % at 18.8 µM. 1,800 tested, 56% active. HIF-2a luciferase reporter luminescence, overnight;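 active means mean inhibition across four replicates of at least 40 percent at the single tested concentration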
HIF-1a counter = HIF-1a luciferase reporter signal reduction – MiaPaCa-2 cells, single concentration, counter-screen for HIF-2a inhibitor project, confirmation. shares compounds with HIF-2a block. MiaPaCa-2 HIF-1a luciferase reporter, desferoxamine, overnight. inhibition, % at 18.8 µM. 1,800 tested, 72% active. AID 651589, 2012;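 active means mean inhibition of the reporter signal across four replicates at the single tested dose of 50% or more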
Of the large screens only hits and unclear results are named; the others gave an inactive call (follow-up assays come after a bar, where shown).

Cc1nonc1NC(=O)CSc1nc(C2CCCCC2)nc2ccccc12	HIF-2a block 45 | HIF-2a conf inactive | HIF-1a counter 68
O=C(Nc1cccc(-c2cccc(Cl)c2)c1)C1CCN(Cc2ccccn2)CC1	none
CCc1nc(SCC(=O)Nc2ccc(Br)cn2)n[nH]1	none
NC(Cc1ccc(Cl)cc1)c1csc(NC(=O)NCC2CCCCC2)n1 (stereo not drawn)	HIF-2a block 61, Peg3 promoter 92 (no result: TRPM1 prom inh, LMP1 NFkB inh) | HIF-2a conf inactive | HIF-1a counter 101
O=C(OCC(=O)c1c[nH]c2ccccc12)c1cc(S(=O)(=O)N2CCOCC2)ccc1F	HIF-2a block 42 | HIF-2a conf inactive | HIF-1a counter 72
Cc1cc(=O)[nH]c(N2CCOCC2)n1	none
CCOC(=O)/C(=C\c1cccnc1)C(=O)c1cc(C(C)=O)c(Nc2ccccc2)s1	TRPM1 prom inh 98, HIF-2a block 96, Peg3 promoter 119, TWEAK Fn14 block 106, TROY NFkB inh 86 | Mdm2-MdmX confirm 103
Cc1c(CCC(=O)NCCCn2ccnc2)c(=O)oc2c(C)c3oc4c(c3cc12)CCCC4	HIF-2a block 47 | HIF-2a conf 63 | HIF-1a counter 59
CCOc1cc(/C=N/Nc2cccc(C(=O)O)c2)ccc1OCC(=O)N1CCCCC1	none
COc1ccc(C(=O)c2ccc(CC(=O)O)s2)cc1	HIF-2a block 59 | HIF-2a conf 66 | HIF-1a counter 61
O=C(/C(=C/c1ccc(Cl)cc1)c1nc2ccccc2[nH]1)c1cccs1	TRPM1 prom inh 95, HIF-2a block 93, Peg3 promoter 106 | Mdm2-MdmX confirm 102
CCOC(=O)c1ccc(-c2ccc(/C=N/NC(=O)CN(c3cccc(C)c3)S(C)(=O)=O)o2)cc1	none
N#Cc1nc(-c2ccc(F)cc2)oc1N1CCC(C(N)=O)CC1	none
CCCN(Cc1nnc(-c2cccs2)o1)C(=O)c1cccc(S(=O)(=O)N2CCOCC2)c1	none
Nc1ncnc(N2CCc3ccccc32)c1[N+](=O)[O-]	LMP1 NFkB inh 65, TWEAK Fn14 block 84, TROY NFkB inh 61 | Mdm2-MdmX confirm 93

Compound activity: PubChem BioAssay, several laboratories
